Experimental data from PMC7862700, “An all-to-all approach to the identification of sequence-specific readers for epigenetic DNA modifications on cytosine”.

Legend:
Assay in all cases: DAPPL (digital affinity profiling via proximity ligation, sequencing); 10 mM Tris-HCl pH 7.5, 50 mM NaCl, 1 mM DTT, 4% glycerol, room temperature, 30 min; GST-TFs on glutathione beads, 16-mer random dsDNA library, 0.1% formaldehyde crosslink after washing; high values mean tight binding
Details in all cases: protein: recombinant; tags: N-terminal GST; dsDNA, one strand shown
FLI1 = biological target: T1, FLI1 (Homo sapiens, UniProt Q01543 1-452)
T1 sequence: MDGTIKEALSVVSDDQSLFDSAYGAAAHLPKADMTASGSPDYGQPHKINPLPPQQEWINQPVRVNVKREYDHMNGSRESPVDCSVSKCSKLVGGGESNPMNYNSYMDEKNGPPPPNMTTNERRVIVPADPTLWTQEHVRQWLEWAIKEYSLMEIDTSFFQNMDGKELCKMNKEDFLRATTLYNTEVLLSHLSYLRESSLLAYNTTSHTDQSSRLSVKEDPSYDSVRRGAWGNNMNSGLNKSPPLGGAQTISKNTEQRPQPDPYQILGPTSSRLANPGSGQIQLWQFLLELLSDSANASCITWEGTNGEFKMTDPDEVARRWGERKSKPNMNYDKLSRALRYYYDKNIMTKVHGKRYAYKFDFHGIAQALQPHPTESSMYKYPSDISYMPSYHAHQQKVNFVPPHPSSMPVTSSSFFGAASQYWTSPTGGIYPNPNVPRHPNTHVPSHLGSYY
In short: (§1)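 Human transcription factors carrying a GST fusion were produced in yeast, bound to glutathione beads, tagged with DNA barcodes and pooled together with a tag-only sample. Each pool was held with 200 nmole of a random double-stranded 16-mer DNA library in Tris/NaCl/DTT/glycerol buffer for 30 min at room temperature, then washed, crosslinked in 0.1% formaldehyde, proximity-ligated with BsaI/T4 ligase (1 h, 37 °C), PCR-amplified and sequenced on an Illumina NextSeq500. Binding signal is the read frequency of each hexamer for a given factor divided by its frequency in the tag-only sample.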

ELK1 = biological target: T2, ELK1 (Homo sapiens, UniProt P19419 1-428)
T2 sequence: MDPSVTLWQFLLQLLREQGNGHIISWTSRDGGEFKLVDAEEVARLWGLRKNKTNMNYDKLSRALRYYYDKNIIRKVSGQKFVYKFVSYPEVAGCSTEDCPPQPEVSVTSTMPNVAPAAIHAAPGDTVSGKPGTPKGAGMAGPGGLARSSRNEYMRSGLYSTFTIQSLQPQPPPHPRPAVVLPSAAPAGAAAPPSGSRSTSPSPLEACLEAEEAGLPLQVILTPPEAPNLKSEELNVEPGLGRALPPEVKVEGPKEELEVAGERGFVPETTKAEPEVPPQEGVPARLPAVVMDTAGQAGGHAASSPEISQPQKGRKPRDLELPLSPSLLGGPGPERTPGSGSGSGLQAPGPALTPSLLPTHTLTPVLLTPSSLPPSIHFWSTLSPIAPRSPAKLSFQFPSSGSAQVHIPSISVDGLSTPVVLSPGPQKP
In short: as §1

GABPA = biological target: T3, GABPA (Homo sapiens, UniProt Q06546 1-454)
T3 sequence: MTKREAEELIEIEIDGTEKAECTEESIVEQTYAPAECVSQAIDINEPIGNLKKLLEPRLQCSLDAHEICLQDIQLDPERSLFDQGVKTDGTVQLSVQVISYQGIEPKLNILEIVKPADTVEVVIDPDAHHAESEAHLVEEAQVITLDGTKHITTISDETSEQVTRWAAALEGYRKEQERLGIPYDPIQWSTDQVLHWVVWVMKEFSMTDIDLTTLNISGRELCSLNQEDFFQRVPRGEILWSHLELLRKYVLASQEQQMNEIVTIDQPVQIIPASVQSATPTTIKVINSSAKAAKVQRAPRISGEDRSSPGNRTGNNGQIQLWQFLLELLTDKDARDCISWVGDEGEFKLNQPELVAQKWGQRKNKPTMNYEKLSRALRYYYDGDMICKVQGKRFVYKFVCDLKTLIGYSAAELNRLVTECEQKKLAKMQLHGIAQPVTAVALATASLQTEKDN
In short: as §1

ERG = biological target: T4, ERG (Homo sapiens, UniProt P11308 1-479)
T4 sequence: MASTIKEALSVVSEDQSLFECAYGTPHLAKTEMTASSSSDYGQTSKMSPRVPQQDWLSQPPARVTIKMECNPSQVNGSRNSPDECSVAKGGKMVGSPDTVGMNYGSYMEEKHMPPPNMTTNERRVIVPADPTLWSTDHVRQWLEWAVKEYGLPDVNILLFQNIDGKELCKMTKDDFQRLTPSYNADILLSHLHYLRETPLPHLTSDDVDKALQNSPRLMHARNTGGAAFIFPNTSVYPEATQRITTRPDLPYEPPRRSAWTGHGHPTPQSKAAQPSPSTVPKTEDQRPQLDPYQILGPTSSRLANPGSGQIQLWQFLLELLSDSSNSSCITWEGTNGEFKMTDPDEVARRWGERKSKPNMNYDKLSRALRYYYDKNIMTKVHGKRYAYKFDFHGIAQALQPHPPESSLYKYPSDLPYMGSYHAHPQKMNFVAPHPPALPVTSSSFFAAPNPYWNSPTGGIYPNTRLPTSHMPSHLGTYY
In short: as §1

ELF1 = ELF1 (Homo sapiens, UniProt P32519 1-619)
ELF1, sequence (P32519 whole entry): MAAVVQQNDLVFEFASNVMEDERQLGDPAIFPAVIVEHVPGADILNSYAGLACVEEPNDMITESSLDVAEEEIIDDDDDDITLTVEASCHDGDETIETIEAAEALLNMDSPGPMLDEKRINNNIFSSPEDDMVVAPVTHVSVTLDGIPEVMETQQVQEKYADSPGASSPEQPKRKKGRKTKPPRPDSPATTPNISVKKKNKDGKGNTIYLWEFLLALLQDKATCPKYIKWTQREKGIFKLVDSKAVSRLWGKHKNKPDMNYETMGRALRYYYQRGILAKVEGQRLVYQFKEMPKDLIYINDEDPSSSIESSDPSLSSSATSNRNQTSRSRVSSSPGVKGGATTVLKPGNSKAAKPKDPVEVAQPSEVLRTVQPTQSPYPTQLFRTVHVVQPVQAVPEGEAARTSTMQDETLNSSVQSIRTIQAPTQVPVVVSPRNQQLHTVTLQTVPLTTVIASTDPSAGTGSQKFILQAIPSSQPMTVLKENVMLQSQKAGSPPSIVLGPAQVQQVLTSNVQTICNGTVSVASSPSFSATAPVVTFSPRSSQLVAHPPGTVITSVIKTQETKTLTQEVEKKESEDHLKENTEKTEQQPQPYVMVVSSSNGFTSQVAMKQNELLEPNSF
In short: as §1

EHF = biological target: T5, EHF (Homo sapiens, UniProt Q9NZC4 1-300)
T5 sequence: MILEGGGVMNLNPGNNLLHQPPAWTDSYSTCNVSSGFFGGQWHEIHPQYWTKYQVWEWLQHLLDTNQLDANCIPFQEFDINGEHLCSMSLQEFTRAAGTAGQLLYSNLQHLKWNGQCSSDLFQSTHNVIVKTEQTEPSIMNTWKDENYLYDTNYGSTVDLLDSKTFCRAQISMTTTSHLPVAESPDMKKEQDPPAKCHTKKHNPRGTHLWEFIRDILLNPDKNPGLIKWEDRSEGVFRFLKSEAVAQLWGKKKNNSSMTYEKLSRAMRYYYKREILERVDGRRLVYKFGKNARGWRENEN
In short: as §1

SPI1 = SPI1 (Homo sapiens, UniProt P17947 1-270)
In short: as §1

SPIB = SPIB (Homo sapiens, UniProt Q01892 1-262)
SPIB, sequence (Q01892 whole entry): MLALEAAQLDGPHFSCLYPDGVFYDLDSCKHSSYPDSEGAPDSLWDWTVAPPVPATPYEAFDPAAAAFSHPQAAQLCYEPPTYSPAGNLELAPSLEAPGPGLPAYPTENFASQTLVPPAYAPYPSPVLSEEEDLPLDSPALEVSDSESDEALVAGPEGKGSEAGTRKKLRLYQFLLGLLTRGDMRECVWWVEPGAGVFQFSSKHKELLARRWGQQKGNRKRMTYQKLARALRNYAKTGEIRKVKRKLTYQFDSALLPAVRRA
In short: as §1

ELK3 = biological target: T6, ELK3 (Homo sapiens, UniProt P41970 1-407)
T6 sequence: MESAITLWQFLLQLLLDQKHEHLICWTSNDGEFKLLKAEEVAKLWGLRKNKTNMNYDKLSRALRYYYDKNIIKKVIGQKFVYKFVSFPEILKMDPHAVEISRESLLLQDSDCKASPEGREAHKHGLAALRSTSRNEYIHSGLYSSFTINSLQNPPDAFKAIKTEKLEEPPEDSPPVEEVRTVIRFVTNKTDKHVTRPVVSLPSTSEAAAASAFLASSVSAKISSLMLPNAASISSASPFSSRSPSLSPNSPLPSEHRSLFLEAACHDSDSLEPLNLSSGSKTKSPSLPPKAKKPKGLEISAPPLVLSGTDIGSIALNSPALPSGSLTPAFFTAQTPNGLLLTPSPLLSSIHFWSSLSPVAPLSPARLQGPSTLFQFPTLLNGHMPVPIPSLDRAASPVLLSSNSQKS
In short: as §1

TGTCCG
binding signal (FLI1): 1.47 fold enrichment (6-mer frequency, TF over GST control)
binding signal (ELK1): 1.42 fold enrichment (6-mer frequency, TF over GST control)
binding signal (GABPA): 1.48 fold enrichment (6-mer frequency, TF over GST control)
binding signal (ERG): 1.58 fold enrichment (6-mer frequency, TF over GST control)
binding signal (ELF1): 1.41 fold enrichment (6-mer frequency, TF over GST control)
binding signal (EHF): 1.42 fold enrichment (6-mer frequency, TF over GST control)
binding signal (SPI1): 1.2 fold enrichment (6-mer frequency, TF over GST control)
binding signal (SPIB): 1.56 fold enrichment (6-mer frequency, TF over GST control)
binding signal (ELK3): 1.39 fold enrichment (6-mer frequency, TF over GST control)

CTTTCA
binding signal (FLI1): 1.45 fold enrichment (6-mer frequency, TF over GST control)
binding signal (ELK1): 1.32 fold enrichment (6-mer frequency, TF over GST control)
binding signal (GABPA): 1.46 fold enrichment (6-mer frequency, TF over GST control)
binding signal (ERG): 1.23 fold enrichment (6-mer frequency, TF over GST control)
binding signal (ELF1): 1.41 fold enrichment (6-mer frequency, TF over GST control)
binding signal (EHF): 1.3 fold enrichment (6-mer frequency, TF over GST control)
binding signal (SPI1): 1.45 fold enrichment (6-mer frequency, TF over GST control)
binding signal (SPIB): 1.28 fold enrichment (6-mer frequency, TF over GST control)
binding signal (ELK3): 1.36 fold enrichment (6-mer frequency, TF over GST control)

TGCACA
binding signal (FLI1): 1.18 fold enrichment (6-mer frequency, TF over GST control)
binding signal (ELK1): 1.18 fold enrichment (6-mer frequency, TF over GST control)
binding signal (GABPA): 1.03 fold enrichment (6-mer frequency, TF over GST control)
binding signal (ERG): 1.09 fold enrichment (6-mer frequency, TF over GST control)
binding signal (ELF1): 1.1 fold enrichment (6-mer frequency, TF over GST control)
binding signal (EHF): 1.02 fold enrichment (6-mer frequency, TF over GST control)
binding signal (SPI1): 1.05 fold enrichment (6-mer frequency, TF over GST control)
binding signal (SPIB): 1.13 fold enrichment (6-mer frequency, TF over GST control)
binding signal (ELK3): 1.2 fold enrichment (6-mer frequency, TF over GST control)

TAGCAT
binding signal (FLI1): 1.16 fold enrichment (6-mer frequency, TF over GST control)
binding signal (ELK1): 1.15 fold enrichment (6-mer frequency, TF over GST control)
binding signal (GABPA): 1.05 fold enrichment (6-mer frequency, TF over GST control)
binding signal (ERG): 1.11 fold enrichment (6-mer frequency, TF over GST control)
binding signal (ELF1): 1.17 fold enrichment (6-mer frequency, TF over GST control)
binding signal (EHF): 1.14 fold enrichment (6-mer frequency, TF over GST control)
binding signal (SPI1): 1.07 fold enrichment (6-mer frequency, TF over GST control)
binding signal (SPIB): 1.05 fold enrichment (6-mer frequency, TF over GST control)
binding signal (ELK3): 1.13 fold enrichment (6-mer frequency, TF over GST control)

AAGGAA
binding signal (FLI1): 1.19 fold enrichment (6-mer frequency, TF over GST control)
binding signal (ELK1): 1.27 fold enrichment (6-mer frequency, TF over GST control)
binding signal (GABPA): 1.2 fold enrichment (6-mer frequency, TF over GST control)
binding signal (ERG): 1.44 fold enrichment (6-mer frequency, TF over GST control)
binding signal (ELF1): 1.25 fold enrichment (6-mer frequency, TF over GST control)
binding signal (EHF): 1.48 fold enrichment (6-mer frequency, TF over GST control)
binding signal (SPI1): 1.48 fold enrichment (6-mer frequency, TF over GST control)
binding signal (SPIB): 1.29 fold enrichment (6-mer frequency, TF over GST control)
binding signal (ELK3): 1.21 fold enrichment (6-mer frequency, TF over GST control)

CACTCT
binding signal (FLI1): 1.27 fold enrichment (6-mer frequency, TF over GST control)
binding signal (ELK1): 1.25 fold enrichment (6-mer frequency, TF over GST control)
binding signal (GABPA): 1.19 fold enrichment (6-mer frequency, TF over GST control)
binding signal (ERG): 1.24 fold enrichment (6-mer frequency, TF over GST control)
binding signal (ELF1): 1.36 fold enrichment (6-mer frequency, TF over GST control)
binding signal (EHF): 1.38 fold enrichment (6-mer frequency, TF over GST control)
binding signal (SPI1): 1.34 fold enrichment (6-mer frequency, TF over GST control)
binding signal (SPIB): 1.23 fold enrichment (6-mer frequency, TF over GST control)
binding signal (ELK3): 1.34 fold enrichment (6-mer frequency, TF over GST control)

ACAAAA
binding signal (FLI1): 1.14 fold enrichment (6-mer frequency, TF over GST control)
binding signal (ELK1): 1.11 fold enrichment (6-mer frequency, TF over GST control)
binding signal (GABPA): 1.15 fold enrichment (6-mer frequency, TF over GST control)
binding signal (ERG): 1.18 fold enrichment (6-mer frequency, TF over GST control)
binding signal (ELF1): 1.16 fold enrichment (6-mer frequency, TF over GST control)
binding signal (EHF): 1.21 fold enrichment (6-mer frequency, TF over GST control)
binding signal (SPI1): 1.22 fold enrichment (6-mer frequency, TF over GST control)
binding signal (SPIB): 1.14 fold enrichment (6-mer frequency, TF over GST control)
binding signal (ELK3): 1.16 fold enrichment (6-mer frequency, TF over GST control)

CAACAT
binding signal (FLI1): 1.18 fold enrichment (6-mer frequency, TF over GST control)
binding signal (ELK1): 1.21 fold enrichment (6-mer frequency, TF over GST control)
binding signal (GABPA): 1.22 fold enrichment (6-mer frequency, TF over GST control)
binding signal (ERG): 1.2 fold enrichment (6-mer frequency, TF over GST control)
binding signal (ELF1): 1.2 fold enrichment (6-mer frequency, TF over GST control)
binding signal (EHF): 1.23 fold enrichment (6-mer frequency, TF over GST control)
binding signal (SPI1): 1.06 fold enrichment (6-mer frequency, TF over GST control)
binding signal (SPIB): 1.14 fold enrichment (6-mer frequency, TF over GST control)
binding signal (ELK3): 1.14 fold enrichment (6-mer frequency, TF over GST control)
